Here are results for four compounds from PubChem BioAssay.

Assay [1] is described as follows: rapamycin-like changes in RPL19A-GFP expression – cell-based, S. cerevisiae, multiplex flow cytometry, primary screen (AID 1862; in the data active = percent of DMSO control GFP below about 86%;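 note: lower values mimic rapamycin by blocking the RPL19A rise seen in DMSO cells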). Conditions: S. cerevisiae RPL19A-GFP strain, flow cytometry fluorescence, 3 h; at 10 µM; stronger effect = lower value. In general terms: Flow cytometry measures light scatter and fluorescence of single cells or particles in a stream.
Assay [2] can be described thus: TOR pathway GLN3 branch reporter MEP2-GFP changes – S. cerevisiae, multiplex flow cytometry, primary screen (AID 1867;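 active = GFP response, as percent of the DMSO control, above the screen-wide mean plus 3 SD, about 139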;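 note: median GFP channel fluorescence of barcode-gated MEP2-GFP cells measured by flow cytometry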). Conditions: S. cerevisiae MEP2-GFP strain, 3 h, at 10 µM, stronger effect = higher value, 100% means same as DMSO wells.
A short description of assay [3]: TOR pathway RTG branch CIT2 reporter changes – S. cerevisiae, GFP fusion, multiplex flow cytometry, primary screen (AID 1870;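 active = percent response above a set limit, the screen-wide mean plus 3 SD, cut at about 130% in these data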;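 note: barcoded CIT2-GFP strain pooled with four other GFP strains with rapamycin as positive control; median GFP fluorescence per well over plate mean of DMSO wells so 100% = DMSO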). Conditions: S. cerevisiae CIT2-GFP expression, 3 h, at 10 µM, stronger effect = higher value.
A short description of assay [4]: TOR pathway LAP4-GFP level changes – S. cerevisiae, multiplex flow cytometry, primary screen (AID 1873;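 active = GFP signal, as percent of the solvent control, above the screen mean plus 3 SD, about 149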). Conditions: S. cerevisiae LAP4-GFP expression, 3 h, at 10 µM, stronger effect = higher value.
The nature of assay [5]: yeast AGP1-GFP level changes, GLN3 branch – cell-based, multiplex flow cytometry, S. cerevisiae, primary screen (AID 1887;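 active = GFP signal above the screen-wide mean plus 3 SD, that is over about 124.5% of the solvent control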;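 note: AGP1-GFP fusion strain of S. cerevisiae within a five-strain barcoded multiplex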). Conditions: 3 h, at 10 µM, stronger effect = higher value.
Assay [6] is described as follows: reduced mouse 2C T cell binding to pMHC/ICAM-1 vesicles – MLPCN validation set, flow cytometry, LFA-1/ICAM-1 modulator project, pilot screen (AID 2523;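 active = response below a set limit, under 55% cells CD8-positive and vesicle-bound, and CD8 cells' 90th-percentile brightness under 279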;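 for vesicle binding response: mean PE anti-B7-1 fluorescence of CD8+ cells relative to row control; 100% = QL9-loaded vesicles with DMSO vehicle in the same plate row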). Conditions: 2C mouse CD8+ T cells, at 7 µM, stronger effect = lower value; double positive events: measured here: CD8+/vesicle+ event percentage.
The target of assay [7] is Integrin beta-1 (Homo sapiens) + Integrin alpha-4 (Homo sapiens) (UniProt P13612+P05556). The assay can be described thus: alpha4beta1 integrin LIBS antibody binding reduction – U937 cells, HUTS-21 mAb, flow cytometry, validation set, VLA-4 allosteric modulator project, pilot screen (AID 2674;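 active = inhibition above 50%, about 3 SD of the validation set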;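 note: antibody binding induced by the VLA-4 ligand LDV present at three times its Kd; 0% = LDV ligand with antibody and no compound and 100% = antibody without LDV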). Conditions: HUTS-21 LIBS mAb binding, at 6.7 µM, stronger effect = higher value, binding induced by LDV ligand.

Assay [8] can be described thus: calorie-restriction mimetic ROS inhibitors, yeast – validation compound set, pilot screen (AID 2706;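 active = superoxide response below 65% of plate, a cut near 3 SD across the whole screen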;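 note: yeast exposed to compound for one week at 30 degrees C before staining; 100% = mean of all compound wells on the same plate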). Conditions: S. cerevisiae aging, superoxide DHE fluorescence; at 10 µM, stronger effect = lower value.
Assay [9] deals with Beta-adrenergic receptor kinase 1 (Homo sapiens) (UniProt P25098). Description: GRK2 binders displacing RNA aptamer, biochemical, validation, human GRK2, bead flow cytometry (AID 488806;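 active = aptamer binding inhibition above 30%, about 3 SD of noise from non-fluorescent compounds; inactive = inhibition at or below 30%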). Conditions: bead-bound GRK2, FAM-aptamer displacement, at 10 µM, stronger effect = higher value.
The target in assay [10] is AP-2 complex subunit beta (Homo sapiens) (UniProt P63010). Description: beta-arrestin/AP2 interaction blockers – biochemical, validation set, GST-AP2 beads, flow cytometry, pilot screen (AID 504541;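 active = inhibition above 54%, about 3 SD of non-fluorescent compounds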;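 note: AP2 carries R879A mutation and is captured from E. coli lysate; bead-bound FITC arrestin peptide fluorescence measuring arrestin peptide binding to AP2; 0% = DMSO wells and 100% = excess unlabeled arrestin peptide control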). Conditions: FITC arrestin peptide, at 10 µM, stronger effect = higher value, AP2 beta2 appendage fragment, R879A mutant.
A short description of assay [11]: cytosolic pH regulators acting via V-ATPase – S. cerevisiae, pHLuorin, HTS validation (AID 504600; in the data active = response above about 15%;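 note: plate controls were DMSO for no effect and reference compound for full effect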). Conditions: V-ATPase proton transport, at 10 µM, stronger effect = higher value.
The test system of assay [12] is anti-desmoglein-3 scFv antibody binding to human DSG3. The assay can be described thus: blockers of pathogenic pemphigus antibody–desmoglein-3 binding – biochemical, validation compound set, bead-based, flow cytometry, pilot screen (AID 588368;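 active = binding below the plate cutoff, the plate median minus 3 SD, with a reading above zero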;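 note: signal is the median channel fluorescence of bead-bound GFP antibody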). Conditions: Protein G beads, DSG3-Fc, scFv-GFP binding, at 10 µM, stronger effect = lower value.
A short description of assay [13]: Nile Red efflux blockade in pump-expressing yeast – validation compound set, multiplex, phenotypic, pilot screen (AID 588506;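 active = efflux inhibition above 0.42, the validation set average plus 4 SD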;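 note: Nile Red retained in cells so higher fluorescence means more efflux inhibition; 0 = negative control wells and 1 = enniatin B 25 µM full block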). Conditions: S. cerevisiae pump-expressing triplex, Nile Red efflux flow cytometry; at 10 µM; stronger effect = higher value; the pumps come from Candida albicans.
Assay [14] deals with ATP-binding cassette sub-family B member 6 (Homo sapiens) (UniProt Q9NP58). The assay can be described thus: blockers of ABCB6-driven porphyrin uptake – K562-ABCB6 cells, flow cytometry, validation set, pilot screen (AID 588550).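 Note: 0% = DMSO wells and 100% = benzethonium chloride 70 µM positive control.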 Conditions: K562-ABCB6 porphyrin accumulation, 1 h, at 10 µM, stronger effect = higher value.
Assay [15] can be described thus: AML differentiation inducers, ER-HoxA9 marrow cells – cell-based, GFP/MAC1 double positive, flow cytometry, validation set, primary screen (AID 588685;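 active = differentiation response of at least 50%, scaled between solvent and reference control, from cells with both markers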;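 note: compound exposure lasts four days before antibody staining and flow analysis; 0% = DMSO wells and 100% = 5 µM fulvestrant positive control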). Conditions: stronger effect = higher value, normalized: vehicle 0, fulvestrant 100.

The term inhibition denotes the drop in the measured response relative to a control, in per cent.

Each structure is given as a SMILES string. Inconclusive results are not listed. The source made the active and inactive calls.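 Rule for the calls, unless noted: active = inhibition above the screen-wide mean plus 3 SD, about 51%; inactive = the rest.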

Chain of ATP-binding cassette sub-family B member 6 (Homo sapiens) (Q9NP58 whole entry, looked up): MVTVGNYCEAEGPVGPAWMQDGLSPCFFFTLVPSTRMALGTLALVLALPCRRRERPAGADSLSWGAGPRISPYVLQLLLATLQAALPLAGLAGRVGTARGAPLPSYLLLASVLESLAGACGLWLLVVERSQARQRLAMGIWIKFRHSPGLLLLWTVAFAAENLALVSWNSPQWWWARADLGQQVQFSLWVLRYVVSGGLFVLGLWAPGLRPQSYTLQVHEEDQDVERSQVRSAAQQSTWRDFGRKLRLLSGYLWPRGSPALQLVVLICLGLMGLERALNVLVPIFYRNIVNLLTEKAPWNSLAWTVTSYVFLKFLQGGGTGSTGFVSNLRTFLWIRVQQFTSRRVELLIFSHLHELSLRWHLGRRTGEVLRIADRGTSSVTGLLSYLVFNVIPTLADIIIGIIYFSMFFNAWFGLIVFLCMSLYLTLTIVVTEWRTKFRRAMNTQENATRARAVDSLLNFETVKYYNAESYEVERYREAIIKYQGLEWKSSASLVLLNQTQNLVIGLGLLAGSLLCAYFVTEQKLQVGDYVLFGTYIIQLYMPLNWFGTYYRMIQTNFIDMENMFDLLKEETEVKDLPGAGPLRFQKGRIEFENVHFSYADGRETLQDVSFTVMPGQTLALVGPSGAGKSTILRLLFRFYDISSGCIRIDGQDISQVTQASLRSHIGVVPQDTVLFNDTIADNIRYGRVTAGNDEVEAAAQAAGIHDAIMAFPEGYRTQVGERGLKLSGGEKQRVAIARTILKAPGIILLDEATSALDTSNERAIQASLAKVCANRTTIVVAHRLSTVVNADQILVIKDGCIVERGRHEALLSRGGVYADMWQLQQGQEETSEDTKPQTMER
Chain of AP-2 complex subunit beta (Homo sapiens) (P63010 whole entry, looked up, the tested form may be a part, one chain of several): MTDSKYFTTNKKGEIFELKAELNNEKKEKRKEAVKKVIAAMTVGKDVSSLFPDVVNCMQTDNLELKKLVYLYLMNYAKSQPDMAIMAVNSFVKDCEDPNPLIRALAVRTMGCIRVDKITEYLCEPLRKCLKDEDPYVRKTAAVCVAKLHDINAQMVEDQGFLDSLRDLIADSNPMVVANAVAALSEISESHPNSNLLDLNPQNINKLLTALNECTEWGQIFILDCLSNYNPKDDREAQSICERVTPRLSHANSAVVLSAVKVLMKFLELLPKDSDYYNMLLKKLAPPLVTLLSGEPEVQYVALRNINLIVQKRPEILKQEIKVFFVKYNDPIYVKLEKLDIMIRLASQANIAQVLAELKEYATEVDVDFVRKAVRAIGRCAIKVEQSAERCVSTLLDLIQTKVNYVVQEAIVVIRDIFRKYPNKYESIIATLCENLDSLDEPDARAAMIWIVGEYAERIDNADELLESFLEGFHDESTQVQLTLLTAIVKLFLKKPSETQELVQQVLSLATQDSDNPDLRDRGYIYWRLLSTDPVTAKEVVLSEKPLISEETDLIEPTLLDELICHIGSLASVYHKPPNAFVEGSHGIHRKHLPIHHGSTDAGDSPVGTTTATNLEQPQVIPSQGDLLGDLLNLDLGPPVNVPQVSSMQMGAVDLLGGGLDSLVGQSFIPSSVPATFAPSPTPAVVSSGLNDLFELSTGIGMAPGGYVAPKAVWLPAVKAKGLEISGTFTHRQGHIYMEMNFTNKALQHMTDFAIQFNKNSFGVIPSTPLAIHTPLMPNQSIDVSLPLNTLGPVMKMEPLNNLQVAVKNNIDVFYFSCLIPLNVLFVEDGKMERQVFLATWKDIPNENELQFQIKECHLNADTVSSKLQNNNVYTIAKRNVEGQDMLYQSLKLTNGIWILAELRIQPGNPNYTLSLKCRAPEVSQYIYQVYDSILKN
Chain of Integrin beta-1 (Homo sapiens) + Integrin alpha-4 (Homo sapiens) (P05556 whole entry, looked up): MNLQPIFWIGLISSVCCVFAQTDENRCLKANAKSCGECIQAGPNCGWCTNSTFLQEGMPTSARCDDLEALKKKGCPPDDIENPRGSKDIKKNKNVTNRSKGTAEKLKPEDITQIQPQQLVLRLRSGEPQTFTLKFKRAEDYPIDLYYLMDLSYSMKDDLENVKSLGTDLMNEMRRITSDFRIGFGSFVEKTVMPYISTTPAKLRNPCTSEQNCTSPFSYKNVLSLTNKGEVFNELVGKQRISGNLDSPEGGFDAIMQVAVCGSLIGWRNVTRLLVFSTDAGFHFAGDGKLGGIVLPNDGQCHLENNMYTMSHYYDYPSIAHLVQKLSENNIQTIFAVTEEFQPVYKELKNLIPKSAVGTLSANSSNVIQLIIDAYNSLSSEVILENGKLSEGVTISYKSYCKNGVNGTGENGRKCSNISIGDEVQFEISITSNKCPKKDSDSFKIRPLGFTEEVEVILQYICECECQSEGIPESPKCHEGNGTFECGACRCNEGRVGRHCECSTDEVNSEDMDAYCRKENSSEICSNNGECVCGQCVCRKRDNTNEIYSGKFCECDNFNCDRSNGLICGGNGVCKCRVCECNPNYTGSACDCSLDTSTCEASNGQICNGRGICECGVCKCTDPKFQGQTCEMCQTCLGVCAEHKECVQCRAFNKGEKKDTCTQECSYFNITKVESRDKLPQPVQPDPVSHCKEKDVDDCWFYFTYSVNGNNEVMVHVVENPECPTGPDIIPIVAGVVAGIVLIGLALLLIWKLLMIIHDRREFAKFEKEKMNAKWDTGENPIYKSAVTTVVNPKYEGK
Chain of Integrin beta-1 (Homo sapiens) + Integrin alpha-4 (Homo sapiens) (P13612 whole entry, looked up): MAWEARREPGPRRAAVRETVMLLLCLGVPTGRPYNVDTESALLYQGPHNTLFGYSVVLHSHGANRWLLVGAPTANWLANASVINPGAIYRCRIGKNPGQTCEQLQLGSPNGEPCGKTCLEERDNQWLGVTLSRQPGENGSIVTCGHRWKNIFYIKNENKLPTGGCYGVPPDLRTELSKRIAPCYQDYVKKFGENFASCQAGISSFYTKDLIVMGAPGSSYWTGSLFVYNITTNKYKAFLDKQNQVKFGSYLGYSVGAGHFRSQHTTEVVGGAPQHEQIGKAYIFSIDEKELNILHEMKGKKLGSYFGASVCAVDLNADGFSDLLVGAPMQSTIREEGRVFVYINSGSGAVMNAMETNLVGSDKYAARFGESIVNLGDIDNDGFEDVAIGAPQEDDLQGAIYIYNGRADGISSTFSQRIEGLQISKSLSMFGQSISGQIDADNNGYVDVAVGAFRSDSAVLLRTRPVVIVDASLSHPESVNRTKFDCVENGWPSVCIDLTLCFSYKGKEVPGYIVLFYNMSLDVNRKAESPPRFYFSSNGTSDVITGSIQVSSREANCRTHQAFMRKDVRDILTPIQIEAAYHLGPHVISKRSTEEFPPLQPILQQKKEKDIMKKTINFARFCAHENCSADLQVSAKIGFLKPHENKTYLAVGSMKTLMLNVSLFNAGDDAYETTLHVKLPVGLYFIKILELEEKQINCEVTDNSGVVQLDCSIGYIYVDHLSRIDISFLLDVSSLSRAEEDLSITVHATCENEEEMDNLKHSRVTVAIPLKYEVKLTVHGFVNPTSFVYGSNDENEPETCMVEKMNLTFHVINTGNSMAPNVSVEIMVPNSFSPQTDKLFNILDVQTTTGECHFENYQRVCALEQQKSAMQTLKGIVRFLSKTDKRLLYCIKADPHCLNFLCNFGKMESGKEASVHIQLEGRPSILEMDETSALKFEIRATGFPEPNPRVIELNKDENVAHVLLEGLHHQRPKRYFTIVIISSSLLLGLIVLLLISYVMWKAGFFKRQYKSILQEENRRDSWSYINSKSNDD
Chain of Beta-adrenergic receptor kinase 1 (Homo sapiens) (P25098 whole entry, looked up): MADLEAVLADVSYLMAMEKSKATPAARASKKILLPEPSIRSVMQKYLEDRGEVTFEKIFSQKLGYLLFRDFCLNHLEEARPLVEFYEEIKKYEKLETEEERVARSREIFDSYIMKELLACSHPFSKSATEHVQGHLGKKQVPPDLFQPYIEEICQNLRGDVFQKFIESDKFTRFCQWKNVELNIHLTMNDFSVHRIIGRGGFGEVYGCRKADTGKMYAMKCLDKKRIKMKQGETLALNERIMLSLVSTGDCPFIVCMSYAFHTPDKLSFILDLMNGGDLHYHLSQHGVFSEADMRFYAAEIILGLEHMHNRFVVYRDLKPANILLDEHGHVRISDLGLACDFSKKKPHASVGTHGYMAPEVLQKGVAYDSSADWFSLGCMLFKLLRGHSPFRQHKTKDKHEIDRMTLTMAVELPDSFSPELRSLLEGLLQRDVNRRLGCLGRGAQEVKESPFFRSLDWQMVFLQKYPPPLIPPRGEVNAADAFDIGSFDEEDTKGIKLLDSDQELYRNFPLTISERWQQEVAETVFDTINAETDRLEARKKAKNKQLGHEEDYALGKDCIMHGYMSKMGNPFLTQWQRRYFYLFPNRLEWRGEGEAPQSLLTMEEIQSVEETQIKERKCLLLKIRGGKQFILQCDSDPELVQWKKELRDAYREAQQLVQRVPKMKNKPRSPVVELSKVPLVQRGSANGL

Take `COc1ccc(C2C(=O)c3ccccc3C2=O)cc1`: the percent of DMSO control GFP in [1] is 97.8% (inactive). The results for the GFP response vs DMSO in [2] and in assay [4] were 101% (inactive) and 111% (inactive), respectively. Besides, the percent response of DMSO control in assay [3] was 102% (inactive). Also, the GFP response, % of DMSO in assay [5] is 94.8% (inactive). Besides, the double positive events in [6] was 55.9%. In addition, the vesicle binding response in assay [6] was 198% (inactive). The values for the inhibition in assay [7], in assay [10] and in [14] were 0.69% (inactive), -15.3% (inactive) and 4% (inactive), respectively. In addition, the superoxide response (% of plate) in assay [8] is 96.8% (inactive). Also, in assay [9], the aptamer binding inhibition was 1% (inactive). Moreover, in assay [11], the response was -9.82% (inactive). In addition, the binding (% of control) in assay [12] was 95.6% (inactive). Also, the efflux inhibition (fraction of control) in assay [13] was -0.24 (inactive). Further, in assay [15], the differentiation response was -18% (inactive).
Take `CCOC(=O)c1cnc2ccccc2c1NCCO`: the percent of DMSO control GFP in assay [1] is 108% (inactive). Besides, the GFP response vs DMSO was 99.9% (inactive) in assay [2] and 102% (inactive) in assay [4]. Moreover, the percent response of DMSO control in assay [3] is 109% (inactive). Also, in assay [5], the GFP response, % of DMSO is 103% (inactive). The same compound registered a double positive events in assay [6] of 61.1%. In addition, the vesicle binding response in [6] is 186% (inactive). The inhibition in assay [7] is 1.62% (inactive); in assay [10], -2.19% (inactive); in [14] it was 7% (inactive). Further, the superoxide response (% of plate) in [8] is 98.1% (inactive). Moreover, the aptamer binding inhibition in [9] was 0% (inactive). Also, the response in assay [11] was 5.12% (inactive). Further, in assay [12], the binding (% of control) is 99.8% (inactive). Moreover, the efflux inhibition (fraction of control) in [13] is -0.12 (inactive). In addition, in [15], the differentiation response is -18% (inactive).
As for `CC(=O)Oc1ccc(C(=O)O)cc1OC(C)=O`, in [1], the percent of DMSO control GFP is 98% (inactive). The GFP response vs DMSO was 104% (inactive) in assay [2] and 99.4% (inactive) in assay [4]. Moreover, the percent response of DMSO control in [3] was 104% (inactive). Moreover, the GFP response, % of DMSO in assay [5] was 98.4% (inactive). This compound registered a double positive events in assay [6] of 59.1%. In addition, the vesicle binding response in assay [6] is 164% (inactive). Also, the inhibition in assay [7] is -3.04% (inactive); in assay [10] it was -6.29% (inactive); in assay [14] it was 6% (inactive). Moreover, in assay [8], the superoxide response (% of plate) was 98.2% (inactive). In assay [9], the aptamer binding inhibition was 4% (inactive). In addition, the response in assay [11] is 0.26% (inactive). Moreover, the binding (% of control) in [12] is 105% (inactive). Besides, in assay [13], the efflux inhibition (fraction of control) is -0.01 (inactive). In addition, the differentiation response in [15] was 1.41% (inactive).
As to `OC[C@H]1O[C@@H](n2cnc3c(NC4CCCC4)ncnc32)[C@H](O)[C@@H]1O`, in assay [1], the percent of DMSO control GFP is 96.8% (inactive). Moreover, the GFP response vs DMSO in assay [2] is 98.9% (inactive); in assay [4], 99.4% (inactive). Moreover, the percent response of DMSO control in assay [3] was 98.8% (inactive). Besides, the GFP response, % of DMSO in assay [5] was 98.4% (inactive). The double positive events in assay [6] came to 52.6%. Further, the vesicle binding response in assay [6] was 139% (inactive). Also, the figures for the inhibition in assay [7], in assay [10] and in assay [14] were 6.29% (inactive), 7.18% (inactive) and 2% (inactive), respectively. Besides, the superoxide response (% of plate) in [8] is 102% (inactive). Moreover, the aptamer binding inhibition in assay [9] was 4% (inactive). Moreover, in assay [11], the response is -1.41% (inactive). Besides, the binding (% of control) in assay [12] is 104% (inactive). Also, in assay [13], the efflux inhibition (fraction of control) is 0.18 (inactive). In assay [15], the differentiation response is -8.27% (inactive).
